An excerpt weighted towards active compounds, which were near 0.99% of everything screened.
TRHR agonist-1 – agonists of human TRH receptor; TRHR cells, calcium flux fluo-8, FDSS agonist mode; activation, % at 2 µM; 360,000 tested, 0.18% active; in the data active means activation above about 30%; further: 0% is about no effect
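In this calcium-flux screen, cells bearing human TRHR are dye-loaded with fluo-8, baselined for 10 cycles, then exposed to library compounds; positive kinetic calcium responses during the agonist phase mark hits, with TRH as control.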
TRPML1 inh – human mucolipin-1 channel inhibition. TRPML1-inducible cells, Ca2+ dye fluorescence, FDSS; active compounds read low; inhibition of EC80 agonist-evoked calcium signal. activity change, negative = inhibition, % (concentration not given with the values). 390,000 tested, 0.02% active; in the data active means activity change below about -50%; inconclusive means between about -30% and that limit;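 further: stimulus is agonist 54-4 at its EC80 concentration; on the % scale 0 is the no-effect control and ±100 the full control effect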
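Tet-induced TRPML1-DL cells loaded with Ca8 no-wash calcium dye were read kinetically on FDSS. Compound addition was followed by EC80 agonist 54-4 (4 uM final); inhibition was read over 110 s.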
TRPV1 PAM – potentiators of human vanilloid receptor 1 (TRPV1) | TRPV1-expressing cells, Fluo-8 calcium influx, capsaicin EC20 potentiation | potentiation, % at 8.33 µM | Q8NER1 | 320,000 tested, 0.02% active; in the data active means potentiation above about 80%; inconclusive means between about 30% and that limit; further: 0% is about no effect
Target sequence (Q8NER1 whole entry, looked up): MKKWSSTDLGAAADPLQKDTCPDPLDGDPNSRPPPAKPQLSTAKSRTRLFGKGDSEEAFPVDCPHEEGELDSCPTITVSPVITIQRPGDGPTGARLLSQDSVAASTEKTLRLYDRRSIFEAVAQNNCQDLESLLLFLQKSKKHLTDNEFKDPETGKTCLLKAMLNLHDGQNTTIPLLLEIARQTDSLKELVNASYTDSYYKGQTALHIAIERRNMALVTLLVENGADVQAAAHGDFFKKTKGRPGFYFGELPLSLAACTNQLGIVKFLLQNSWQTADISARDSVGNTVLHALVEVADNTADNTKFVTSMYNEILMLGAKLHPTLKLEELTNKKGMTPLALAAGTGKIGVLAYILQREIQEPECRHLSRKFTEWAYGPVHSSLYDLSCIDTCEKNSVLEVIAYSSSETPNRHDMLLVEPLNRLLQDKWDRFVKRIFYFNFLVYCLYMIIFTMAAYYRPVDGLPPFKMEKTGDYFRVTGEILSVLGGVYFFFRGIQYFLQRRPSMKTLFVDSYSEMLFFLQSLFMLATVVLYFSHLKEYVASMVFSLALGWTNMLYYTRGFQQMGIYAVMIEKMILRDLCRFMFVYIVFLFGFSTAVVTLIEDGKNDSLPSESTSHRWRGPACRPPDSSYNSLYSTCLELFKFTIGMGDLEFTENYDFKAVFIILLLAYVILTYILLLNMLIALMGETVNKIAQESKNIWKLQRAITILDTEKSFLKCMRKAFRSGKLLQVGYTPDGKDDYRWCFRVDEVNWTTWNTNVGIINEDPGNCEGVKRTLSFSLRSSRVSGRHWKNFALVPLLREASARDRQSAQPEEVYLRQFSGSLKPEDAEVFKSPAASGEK
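Fluo-8 calcium influx in TRPV1-expressing cells, kinetic read (ex 480/em 520 nm). Compound added and read 3 min for agonist activity, followed by capsaicin at EC20 final and 2 min further read for enhancement.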
TRPV1 ag – activates the human vanilloid receptor TRPV1 | Q8NER1 | TRPV1-expressing cells, Fluo-8 calcium influx, agonist mode | activation, % at 8.33 µM | 320,000 tested, 0.19% active | AID 540275; in the data active means activation above about 80%; inconclusive means between about 30% and that limit; further: 0% is about no effect
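Cells expressing TRPV1 were dye-loaded with Fluo-8 and read kinetically: 10 s baseline, 3 min after compound (agonist portion), then 2 min after EC20 capsaicin (allosteric enhancer portion). Calcium-bound dye fluorescence at 480/520 nm.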
TRHR enhancer-1 – allosteric enhancers of human TRH receptor | 360,000 tested, 0.66% active | enhancement, % at 2 µM | P34981 | TRHR cells, fluo-8 calcium fluorescence, EC20 TRH enhancement; in the data active means enhancement above about 30%; further: 0% is about no effect
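Enhancer read-out: after compound pinning and an initial kinetic agonist-mode read, an EC20 of TRH (10 nM final) was injected and fluo-8 calcium signal (Ex 480/Em 530) followed at 1 s/cycle for 100 cycles in TRHR-expressing cells.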
TRPML1 ag – human mucolipin-1 channel agonism; Q9GZU1; TRPML1-expressing cells, Ca2+ dye fluorescence, FDSS; activation, % (test concentration not listed); 410,000 tested, 0.12% active; AID 624414; in the data active means activation above about 50%; inconclusive means mostly about 30% to 49%; further: 0% is about no effect
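Calcium fluorescence on an FDSS kinetic reader gave the read-out. Tet-induced TRPML1-DL cells were plated overnight, dye-loaded (Ca8 with quencher, 45-90 min, room temperature, dark), then read 110 s after compound addition, and again 110 s after 4uM final 54-4 (EC80).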
TRHR enhancer-2 – human TRH receptor allosteric enhancement confirmation; shares compounds with TRHR enhancer-1; TRH receptor cell assay, enhancer confirmation qHTS; activity change, negative = inhibition, % at 46.1 µM; 970 tested, under 10 active; AID 493076;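 further: compound effect scored on response to added TRH at EC20 of 10 nM; 0% is about no effect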
TRHR agonist-2 – human TRH receptor agonism confirmation | shares compounds with TRHR enhancer-1 | TRHR-expressing cells, agonist activation read-out | Potency, µM (top dose mostly 46.1 µM), inactives show at the top dose activation, actives largely listed as activators | 970 tested, 8% active | AID 493078; further: potency means the concentration at half of the fitted maximal effect; 0% is about no effect; nearly all actives have a fitted effect of over 75% in size
Starred values were filed as active, the others as inactive; ? = inconclusive; . = not tested or not shown. Unless noted, the call rests on the fitted dose curve; in most records, active means well fitted curve in the direction sought with a large enough effect; inconclusive means small, poorly fitted or top-dose-only effect, or another doubt; inactive means no such curve, though single readings can be large; an effect the other way counts as inactive or inconclusive.

SMILES	TRHR agonist-1	TRPML1 inh	TRPV1 PAM	TRPV1 ag	TRHR enhancer-1	TRPML1 ag	TRHR enhancer-2	TRHR agonist-2
Cc1ccccc1NC(=O)c1ccc(S(=O)(=O)N(C)C)cc1	-1	9	25	1	45*	-1	-4	-1%
COc1ccc(-c2cc(C(F)(F)F)nc(SCC(=O)NCc3ccc(Cl)cc3)n2)cc1	2	19	.	.	60*	3	-4	3%
CC(=O)Nc1ccc(S(=O)(=O)N2CCSC2c2ccco2)cc1 (stereo not given)	1	-4	3	3	1	0	.	.
NNc1nc(-c2ccccc2)cc(-c2ccccc2)n1	0	14	-10	13	-3	4	.	.
COC(=O)c1c(C)oc2ccc(NS(=O)(=O)c3cccs3)cc12	-1	13	2	3	53*	0	-8	3%
Cc1ccc(C)c(S(=O)(=O)C(C#N)c2nc3ccccc3nc2N2CCCC2)c1 (stereo not given)	27	15	7	5	-2	0	-6	?
CC(C)CC1Nc2ncnc(N3CCCCC3)c2N(Cc2ccc(Br)cc2)C1=O (stereo not given)	0	13	1	82*	-4	1	.	.
CCN(CC)c1ccc(/C=C2\CCC(/C=N/NC(=O)c3ccc(=O)n(C)c3)=C2N2CCOCC2)cc1	36*	12	6	11	11	?	9	?
Cc1ccc2oc3c(c(=O)c2c1)C(c1cccc(O)c1)N(CCCN1CCOCC1)C3=O (stereo not given)	0	17	.	.	-6	-1	.	.
Cc1cc2c(s1)c1cnn(Cc3ccccc3F)c(=O)c1n2Cc1ccccc1F	1	.	.	.	-3	.	.	.
Cc1ccccc1OCC(=O)NCC(=O)OCc1ccc2ccccc2c1	.	.	.	.	.	0	.	.
Cc1ccc(NCC(=O)Nc2ccc(Br)cc2)cc1C	0	-18	-6	8	70*	0	4	0%
O=C(NC(=S)Nc1ccccc1Br)C1CCC1	0	-1	6	23	62*	0	-7	3%
Cc1ccc(NC(=O)CSc2nnc(-c3ccccc3)n2C)cc1	.	.	.	.	.	-1	.	.
CC(=O)c1ccc(NC(=O)c2ccc3snnc3c2)cc1	1	1	-10	?	-14	0	.	.
Cc1ccnc2cc(Cl)cc(Cl)c12	.	.	.	.	.	0	.	.
COc1ccc(-c2cc3nc(C)cc(-c4ccc(OC)cc4)n3n2)cc1	1	40	?	8	12	2	.	.
Cc1ccnc(NC(=O)c2c(C)oc3ncn(CC(C)C)c(=O)c23)c1	0	21	.	.	-9	0	.	.
CC(=O)/C=C/c1ccc2c(c1)S(=O)(=O)N(C1CCCC1)[C@H]2CC(C)=O	.	.	.	.	.	0	.	.
O=Cc1c(NCc2ccco2)nc2ccccn2c1=O	0	1	11	4	46*	0	-7	4%
CCCCCCNc1ccc(/C=C/c2ccnc3ccccc23)cc1	.	.	.	.	.	18	.	.
CC1O[C@@H](OC2C(COC3OC(CO)C(O)[C@H](O)C3O)OC(OC3CC[C@]4(C)C(CC[C@@]5(C)[C@@H]4CC=C4[C@@H]6CC(C)(C)CC[C@]6(CO)C(O)C[C@]45C)C3(C)C)C(O)C2O)C(O)C(O)C1O (stereo not given in full)	.	14	.	.	.	1	.	.
COc1ccc(/C=N/n2c(-c3ccccc3)n[nH]c2=S)cc1	0	-27	-5	15	49*	0	8	6%
COc1ccc(C(=O)Nc2ccccc2C(=O)NC(C(=O)NCc2ccco2)C(C)C)cc1 (stereo not given)	0	-5	7	-2	48*	0	0	0%
CC(=O)c1ccccc1OCCOc1ncnc2sccc12	1	16	-2	-3	60*	-1	1	7%
SMILES	TRHR agonist-1	TRPML1 inh	TRPV1 PAM	TRPV1 ag	TRHR enhancer-1	TRPML1 ag	TRHR enhancer-2	TRHR agonist-2
CCOCc1c(C(=O)Nc2ccccc2N2CCN(C)CC2)oc2ccccc12	0	-7	-10	15	44*	-1	-5	6%
O=C(Nc1ccc([N+](=O)[O-])cc1)c1nc[nH]c1C(=O)NC1CCCCC1	43*	-12	-4	-1	7	0	4	-1%
CCN(CC)c1ccc2cc(-c3nc(-c4cccs4)no3)c(=O)oc2c1	124*	-14	.	.	13	24	.	.
COc1ccc(C(=O)OCC(=O)NCC2CCCCC2)cc1F	-1	20	-11	17	41*	0	3	1%
COc1ccccc1CNC(=O)c1ccc(OC(F)F)c(OC)c1	-1	-3	1	-3	51*	0	-5	1%
O=C(CN(CCc1c[nH]c2ccccc12)S(=O)(=O)c1ccccc1)N1CCCCCC1	.	.	.	.	.	0	.	.
Cc1ccc(C(=O)N/C(=C/c2cccs2)C(=O)N2CCCCCC2)cc1	0	9	-29	?	6	0	.	.
COc1ccc(OC)c(C(c2c(C)[nH][nH]c2=O)c2c(C)[nH][nH]c2=O)c1	1	25	6	0	50*	0	-1	1%
O=C(COc1ccccc1C(=O)Nc1cccnc1)Nc1ccc(Br)cc1	.	.	.	.	.	-1	.	.
CC1CCN(c2nnc(NC(=O)Cn3c(=O)oc4ccccc43)s2)CC1	1	-6	-13	-1	12	0	.	.
CCOc1ccc(Nc2nc(N3CCOCC3)nc(N3CCOCC3)n2)cc1	1	4	0	-1	50*	2	-5	2%
O=C(Nc1ncccc1O)c1c(O)c2ccccc2[nH]c1=O	27	8	.	.	-6	-1	5	-1%
O=C(Cn1cnc2c(nnn2Cc2ccccc2)c1=O)N1CCN(c2ccccc2)CC1	-1	-3	-2	4	89*	0	-4	0%
O=[N+]([O-])c1ccc(N2N=C(c3ccco3)CC2c2ccccc2)cc1 (stereo not given)	28	16	-1	7	-9	13	6	?
C=CCNC(=O)/C(=C/c1cn(-c2ccccc2)nc1-c1cccc([N+](=O)[O-])c1)NC(=O)c1ccccc1	0	20	?	-1	4	2	.	.
Cc1nn(CC(=O)Nc2ccc3c(c2)nc2n3CCN(C3CCCCC3)C2)c(=O)c2ccccc12	0	42	3	3	46*	-1	6	6%
Cc1ccccc1C(=O)NCC(=O)OC(C(=O)Nc1cc(C(F)(F)F)ccc1Cl)c1ccccc1 (stereo not given)	2	.	.	.	-8	.	.	.
Cc1ccc(NC(=O)CN2C(=O)c3ccccc3Sc3ccc(C(=O)N4CCOCC4)cc32)c(Cl)c1	0	9	.	.	-3	1	.	.
COc1cc(OC)cc(C(=O)Nc2cccnc2)c1	0	4	20	4	50*	0	-1	3%
COc1cc(O)c(C(CC(=O)N2CCCC2)c2cc(OC)c(OC)c(OC)c2)c(OC)c1 (stereo not given)	-1	-2	16	-1	49*	2	-3	7%

Screening results: PubChem BioAssay, National Center for Advancing Translational Sciences (NCATS)
